In PubChem BioAssay (NCATS):
“And” between values parts separate entries of the source, which are not always exact repeats. Equal values may be shown once. Records with an inconclusive call do not appear. The source made the active and inactive calls. Calls follow the shape of the dose curve; as a rule, active = well fitted inhibition curve with a large enough effect; inconclusive = small, poorly fitted or top-dose-only effect; inactive = flat fitted curve, though single readings scatter. Where a SMILES comes first, the peptide text is derived from it. [ ]: non-standard residue; d: D form. 2Abz = Nc1ccccc1C(=O)O

How the values were obtained:
Assay in all cases: Cytotoxic Profiling of Annotated Libraries Using Quantitative High-Throughput Screening (AID 1296008); also: nearly all actives have a fitted effect of over 60% in size
Details in all cases: Five cell lines viability, CellTiter-Glo ATP luminescence, 48-72 h; max response: active compounds read low
[1] = system: CRL-7250
Summary of the method: (§1)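 Cytotoxicity was measured as CellTiter-Glo ATP luminescence, read after 10 min at room temperature. Compound treatment of the cells lasted 48 or 72 hr at 37 degrees Celsius in a qHTS format.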

[2] = system: HEK293
Summary of the method: as §1

[3] = system: HaCat
Summary of the method: as §1
% is scaled to controls: 0 for no effect and ±100 for the full control effect; potency is read from the fitted curve at half-maximal effect.

C=C(C(=O)O)[C@@H]1CC=C2CCC[C@H](C)[C@@]2(C)C1
inactive: max response [1] -11.2% | outcome [2] | outcome [3]

COc1cc(CCc2ccccc2)c(C(=O)O)c2c1CC(C(C)(C)O)O2 (configuration not stated)
inactive: outcome [1] | outcome [2] | outcome [3]

Cc1[nH]cnc1C1CCN(c2nc3cccc4c3n2CCC4=O)CC1
inactive: outcome [1] | outcome [2] | outcome [3]

C=C1CC[C@@H]2[C@](C)(CO[C@@H]3O[C@H](CO)[C@@H](O)[C@H](O)[C@H]3O)CCC[C@@]2(C)[C@@H]1CCC1=CCOC1=O
inactive: outcome [1] | outcome [2] | outcome [3]

CC1(C)O[C@]23C[C@H]1C[C@H](OC(=O)c1ccoc1)[C@]2(C)[C@@H](OC(=O)c1ccoc1)CCC3(C)O (some centres not stated)
inactive: max response [1] 0.391% | outcome [2] | max response [3] 2.39%

CC(C)(O)c1ccc2c(c1)C(=O)CC1[C@](C)(CO)CCC[C@]21C (some centres not stated)
inactive: max response [1] -1.72% | outcome [2] | outcome [3]

CCCCN(CCCC)C(=O)CN1C[C@H](c2ccc3c(c2)OCO3)[C@@H](C(=O)O)[C@@H]1c1ccc(OC)cc1
inactive: max response [1] -2.69% | outcome [2] | outcome [3]

C=C(C(=O)OC)C1CCC2(C)C(O[C@@H]3O[C@H](CO)[C@@H](O)[C@H](O)[C@H]3O)CC(=O)C(C)C2C1O (some centres not stated)
inactive: max response [1] 1.28% | outcome [2] | max response [3] -1.72%

CN1CCC(c2c[nH]c3ccc(NC(=O)c4ccc(F)cc4)cc23)CC1
inactive: max response [1] -9.85% | outcome [2] | outcome [3]

CC1CC(=O)C2=C(O1)OC1(C)CCC3C(C)(C)C=CC(=O)C3(C)C1C2 (configuration not stated)
inactive: max response [1] -3.54% | outcome [2] | outcome [3]

O=C(c1ccc(F)cc1)C1CCN(CCn2c(=O)nc3n(c2=O)CCCC3)CC1
inactive: max response [1] 3.3% | outcome [2] | outcome [3] inactive; activator

O=C(COc1ccc(Cl)cc1)NC1CCC(NC(=O)COc2ccc(Cl)cc2)CC1 (configuration not stated)
inactive: max response [1] 2.66% | outcome [2] | outcome [3]

Cc1ccc(C(=O)Nc2ccc(Oc3cc4cnn(C)c4cc3-c3cn[nH]c3)c(F)c2)c(=O)n1-c1ccc(F)cc1
active: Potency [1] 4.67 µM | Potency [2] 5.8 µM and 3.31 µM | Potency [3] 16.6 µM

C[C@@H]1O[C@@H](O[C@H]2[C@H](O[C@H]3[C@H](O[C@H]4CC[C@@]5(C)C(CC[C@]6(C)C5CC=C5[C@@H]7CC(C)(C(=O)O)C[C@@H](O)[C@]7(C)CC[C@]56C)[C@@]4(C)CO)O[C@H](C(=O)O)[C@@H](O)[C@@H]3O)O[C@H](CO)[C@H](O)[C@@H]2O)[C@H](O)[C@H](O)[C@H]1O (some centres not stated)
inactive: max response [1] -5.52% | outcome [2] | outcome [3]

COC(=O)[C@H](CC1C=NC=N1)NCC12CC3CC(CC(C3)C1)C2 (some centres not stated)
inactive: max response [1] -3.43% | outcome [2] | outcome [3]

COc1ccccc1[C@@H]1C2=C(CC(C)(C)CC2=O)Nc2n[nH]c(C(F)(F)F)c21
inactive: max response [1] 3.92% | outcome [2] | outcome [3]

CN1CC[C@@H](NC(=O)Nc2ccc(C#N)cc2)C[C@@H]1c1nc2ccccc2[nH]1
inactive: max response [1] -0.913% | outcome [2] | outcome [3]

CCC(C)/C=C(C)/C=C/C1=CC2=C(Cl)C(=O)C(C)(OC(C)=O)C(=O)C2=CN1C1CCCCN(C(CCC(N)=O)C(=O)O)C1=O (configuration not stated)
inactive: outcome [1] | outcome [2] | outcome [3]

C[C@@H](OC(=O)/C=C/c1ccc(O)cc1)C1=C[C@]2(C=C[C@@H]3C(C(=O)O)=CO[C@@H](O[C@@H]4O[C@H](CO[C@@H]5O[C@H](CO)[C@@H](O)[C@H](O)[C@H]5O)[C@@H](O)[C@H](O)[C@H]4O)[C@@H]32)OC1=O
inactive: max response [1] 1.07% | outcome [2] | max response [3] 4.46%

O=C(/C=C/c1c(C(=O)O)[nH]c2cc(Cl)cc(Cl)c12)Nc1ccccc1
inactive: max response [1] -11.7% | outcome [2] | outcome [3]

CC1CCC2(C)C(CC(O)C(O)C23CO3)C1(C)CCC1=CC(O)OC1=O (configuration not stated)
inactive: max response [1] 3.32% | outcome [2] | max response [3] 0.263%

C[C@@H]1O[C@@H](O[C@H]2[C@H](OC(C#N)c3ccc(O)cc3)O[C@H](CO)[C@@H](O)[C@@H]2O)[C@H](O)[C@H](O)[C@H]1O (some centres not stated)
inactive: max response [1] -7.05% | outcome [2] | outcome [3]

CCOC(=O)[C@H](CCc1ccccc1)CC1(C(=O)N[C@H]2CCc3ccccc3N(CC(=O)O)C2=O)CCCC1
inactive: max response [1] -3.46% | outcome [2] | outcome [3]

CCC(C)C1NC(=O)C2CCCN2C(=O)C(C(C)C)NC(=O)c2ccccc2NC(=O)C(Cc2ccc(O)cc2)NC(=O)C(C)NC(=O)C(C(C)O)NC1=O (configuration not stated) (cyclo([2Abz]VPITAY); configuration not given here)
inactive: max response [1] -3.19% | outcome [2] | outcome [3]
